Our source for the binding signal values is publication PMC7862700, “An all-to-all approach to the identification of sequence-specific readers for epigenetic DNA modifications on cytosine”.

Experiment in all cases: DAPPL (digital affinity profiling via proximity ligation, sequencing); 10 mM Tris-HCl pH 7.5, 50 mM NaCl, 1 mM DTT, 4% glycerol, room temperature, 30 min; GST-TFs on glutathione beads, 16-mer random dsDNA library, 0.1% formaldehyde crosslink after washing; high values mean tight binding
One assay concerns the target T1, FEV (Homo sapiens, UniProt Q99581 1-238).
T1 sequence: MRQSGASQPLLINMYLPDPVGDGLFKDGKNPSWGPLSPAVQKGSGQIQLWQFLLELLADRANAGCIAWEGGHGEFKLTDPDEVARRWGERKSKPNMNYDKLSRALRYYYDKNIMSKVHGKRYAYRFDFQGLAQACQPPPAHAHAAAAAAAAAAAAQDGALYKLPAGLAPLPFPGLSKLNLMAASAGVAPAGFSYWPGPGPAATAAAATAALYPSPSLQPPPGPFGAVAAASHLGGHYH
To be noted: protein: recombinant; tags: N-terminal GST; dsDNA, one strand shown. A digest of the protocol:
(§1)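 Human transcription factors carrying a GST fusion were produced in yeast, bound to glutathione beads, tagged with DNA barcodes and pooled together with a tag-only sample. Each pool was held with 200 nmole of a random double-stranded 16-mer DNA library in Tris/NaCl/DTT/glycerol buffer for 30 min at room temperature, then washed, crosslinked in 0.1% formaldehyde, proximity-ligated with BsaI/T4 ligase (1 h, 37 °C), PCR-amplified and sequenced on an Illumina NextSeq500. Binding signal is the read frequency of each hexamer for a given factor divided by its frequency in the tag-only sample.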

The target in a further assay is ETV5 (Homo sapiens, UniProt P41161 1-510). To be noted: protein: recombinant; tags: N-terminal GST; dsDNA, one strand shown. The procedure, abridged: as §1
ETV5, sequence (P41161 whole entry): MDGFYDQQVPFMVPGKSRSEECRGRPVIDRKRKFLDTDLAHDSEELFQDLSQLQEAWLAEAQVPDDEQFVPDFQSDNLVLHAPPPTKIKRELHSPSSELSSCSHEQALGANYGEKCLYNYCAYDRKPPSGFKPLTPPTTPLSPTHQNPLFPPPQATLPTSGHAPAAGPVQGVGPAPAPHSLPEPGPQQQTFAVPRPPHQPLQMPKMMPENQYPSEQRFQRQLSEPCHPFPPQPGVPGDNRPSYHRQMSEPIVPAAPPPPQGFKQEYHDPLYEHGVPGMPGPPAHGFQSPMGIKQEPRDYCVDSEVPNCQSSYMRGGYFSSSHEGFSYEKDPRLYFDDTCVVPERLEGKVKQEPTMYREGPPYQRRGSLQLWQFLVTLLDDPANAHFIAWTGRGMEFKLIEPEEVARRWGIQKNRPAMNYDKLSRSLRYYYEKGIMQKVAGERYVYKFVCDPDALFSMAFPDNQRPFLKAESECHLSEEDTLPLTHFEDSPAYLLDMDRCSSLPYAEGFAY
The target in a further assay is HSF1 (Homo sapiens, UniProt Q00613 1-529). To be noted: protein: recombinant; tags: N-terminal GST; chain copies: 3; dsDNA, one strand shown. The procedure, abridged: as §1
HSF1, sequence (Q00613 whole entry): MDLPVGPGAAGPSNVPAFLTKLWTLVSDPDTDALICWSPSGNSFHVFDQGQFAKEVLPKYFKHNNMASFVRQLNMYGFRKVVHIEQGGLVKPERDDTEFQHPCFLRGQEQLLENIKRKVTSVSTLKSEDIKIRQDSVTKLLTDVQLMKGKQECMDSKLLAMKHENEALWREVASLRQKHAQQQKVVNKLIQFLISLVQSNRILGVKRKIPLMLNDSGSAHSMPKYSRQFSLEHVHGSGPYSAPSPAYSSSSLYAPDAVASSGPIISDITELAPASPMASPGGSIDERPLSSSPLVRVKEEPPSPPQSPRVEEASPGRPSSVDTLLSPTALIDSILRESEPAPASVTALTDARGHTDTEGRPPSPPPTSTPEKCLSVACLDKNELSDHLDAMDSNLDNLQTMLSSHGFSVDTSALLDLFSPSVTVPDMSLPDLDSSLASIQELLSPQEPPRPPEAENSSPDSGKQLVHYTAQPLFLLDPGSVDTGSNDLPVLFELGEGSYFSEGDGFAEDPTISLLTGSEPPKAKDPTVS
Another assay concerns the target T2, SPIC (Homo sapiens, UniProt Q8N5J4 1-248).
T2 sequence: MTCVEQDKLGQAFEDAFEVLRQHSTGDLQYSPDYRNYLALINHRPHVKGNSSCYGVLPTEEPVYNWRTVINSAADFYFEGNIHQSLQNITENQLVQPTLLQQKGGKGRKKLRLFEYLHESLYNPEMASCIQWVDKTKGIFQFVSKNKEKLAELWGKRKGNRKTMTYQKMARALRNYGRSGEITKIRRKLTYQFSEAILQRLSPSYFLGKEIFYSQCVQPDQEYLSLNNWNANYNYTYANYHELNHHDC
To be noted: protein: recombinant; tags: N-terminal GST; dsDNA, one strand shown. A digest of the protocol:
as §1

The next assay deals with ELF4 (Homo sapiens, UniProt Q99607 1-663). The note with it: protein: recombinant; tags: N-terminal GST; dsDNA, one strand shown. The procedure, abridged: as §1
ELF4, sequence (Q99607 whole entry): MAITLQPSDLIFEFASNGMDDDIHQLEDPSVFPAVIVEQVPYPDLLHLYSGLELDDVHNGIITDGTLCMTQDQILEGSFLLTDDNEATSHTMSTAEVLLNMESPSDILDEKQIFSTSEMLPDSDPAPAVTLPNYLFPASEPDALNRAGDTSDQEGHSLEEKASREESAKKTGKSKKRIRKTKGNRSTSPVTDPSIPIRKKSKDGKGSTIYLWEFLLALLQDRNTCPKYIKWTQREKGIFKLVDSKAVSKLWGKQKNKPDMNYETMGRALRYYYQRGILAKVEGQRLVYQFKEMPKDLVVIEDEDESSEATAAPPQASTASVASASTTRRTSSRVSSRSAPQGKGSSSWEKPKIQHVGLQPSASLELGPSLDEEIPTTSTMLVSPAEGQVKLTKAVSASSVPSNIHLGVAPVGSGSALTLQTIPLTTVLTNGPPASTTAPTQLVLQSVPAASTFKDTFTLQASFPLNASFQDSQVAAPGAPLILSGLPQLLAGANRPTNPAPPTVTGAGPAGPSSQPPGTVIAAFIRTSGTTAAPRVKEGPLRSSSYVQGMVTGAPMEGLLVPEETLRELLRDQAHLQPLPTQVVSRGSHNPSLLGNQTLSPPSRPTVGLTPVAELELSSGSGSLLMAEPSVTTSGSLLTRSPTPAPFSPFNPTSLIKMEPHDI
The target of another assay is T3, ELK4 (Homo sapiens, UniProt P28324-2 1-405).
T3 sequence: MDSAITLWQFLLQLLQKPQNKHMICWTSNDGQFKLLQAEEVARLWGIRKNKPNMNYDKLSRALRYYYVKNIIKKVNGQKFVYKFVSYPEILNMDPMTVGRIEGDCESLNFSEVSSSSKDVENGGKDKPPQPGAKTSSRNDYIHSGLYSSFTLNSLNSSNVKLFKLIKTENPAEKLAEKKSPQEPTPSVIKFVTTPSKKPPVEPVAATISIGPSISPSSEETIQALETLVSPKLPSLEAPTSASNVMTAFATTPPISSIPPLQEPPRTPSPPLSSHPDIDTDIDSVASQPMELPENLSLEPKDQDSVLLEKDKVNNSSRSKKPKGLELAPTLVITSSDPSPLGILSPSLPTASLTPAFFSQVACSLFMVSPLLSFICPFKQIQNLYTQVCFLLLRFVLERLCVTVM
The note with it: protein: recombinant; tags: N-terminal GST; dsDNA, one strand shown. A digest of the protocol: as §1

Another assay has as its target T4, ETV2 (Homo sapiens, UniProt O00321 1-342).
T4 sequence: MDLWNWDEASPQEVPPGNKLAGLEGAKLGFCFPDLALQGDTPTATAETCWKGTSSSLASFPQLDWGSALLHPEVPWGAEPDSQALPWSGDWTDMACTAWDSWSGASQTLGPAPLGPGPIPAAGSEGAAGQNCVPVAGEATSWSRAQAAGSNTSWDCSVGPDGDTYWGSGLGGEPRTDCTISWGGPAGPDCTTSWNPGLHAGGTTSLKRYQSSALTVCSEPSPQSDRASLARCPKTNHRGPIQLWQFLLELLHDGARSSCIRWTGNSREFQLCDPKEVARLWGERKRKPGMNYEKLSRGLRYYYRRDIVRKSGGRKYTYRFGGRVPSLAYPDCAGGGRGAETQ
The note with it: protein: recombinant; tags: N-terminal GST; dsDNA, one strand shown. The procedure, abridged: as §1

A further assay concerns the target T5, ELF3 (Homo sapiens, UniProt P78545 1-371).
T5 sequence: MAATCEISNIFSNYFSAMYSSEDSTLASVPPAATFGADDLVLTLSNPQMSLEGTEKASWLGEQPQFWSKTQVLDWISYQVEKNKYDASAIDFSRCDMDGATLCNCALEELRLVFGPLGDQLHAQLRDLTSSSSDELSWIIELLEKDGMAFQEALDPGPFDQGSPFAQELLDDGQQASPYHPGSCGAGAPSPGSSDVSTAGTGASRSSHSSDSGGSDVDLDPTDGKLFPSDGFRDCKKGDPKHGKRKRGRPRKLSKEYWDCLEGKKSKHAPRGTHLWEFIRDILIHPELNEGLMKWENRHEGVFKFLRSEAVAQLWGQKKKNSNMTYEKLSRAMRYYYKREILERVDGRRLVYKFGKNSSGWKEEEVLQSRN
To be noted: protein: recombinant; tags: N-terminal GST; dsDNA, one strand shown. The procedure, abridged:
as §1

The target in a further assay is CRX (Homo sapiens, UniProt O43186 1-299). To be noted: protein: recombinant; tags: N-terminal GST; dsDNA, one strand shown. The procedure, abridged:
as §1

The target of a further assay is ETV1 (Homo sapiens, UniProt P50549 1-477). The note with it: protein: recombinant; tags: N-terminal GST; dsDNA, one strand shown. A digest of the protocol:
as §1

The target of a further assay is T6, ERF (Homo sapiens, UniProt P50548 1-548).
T6 sequence: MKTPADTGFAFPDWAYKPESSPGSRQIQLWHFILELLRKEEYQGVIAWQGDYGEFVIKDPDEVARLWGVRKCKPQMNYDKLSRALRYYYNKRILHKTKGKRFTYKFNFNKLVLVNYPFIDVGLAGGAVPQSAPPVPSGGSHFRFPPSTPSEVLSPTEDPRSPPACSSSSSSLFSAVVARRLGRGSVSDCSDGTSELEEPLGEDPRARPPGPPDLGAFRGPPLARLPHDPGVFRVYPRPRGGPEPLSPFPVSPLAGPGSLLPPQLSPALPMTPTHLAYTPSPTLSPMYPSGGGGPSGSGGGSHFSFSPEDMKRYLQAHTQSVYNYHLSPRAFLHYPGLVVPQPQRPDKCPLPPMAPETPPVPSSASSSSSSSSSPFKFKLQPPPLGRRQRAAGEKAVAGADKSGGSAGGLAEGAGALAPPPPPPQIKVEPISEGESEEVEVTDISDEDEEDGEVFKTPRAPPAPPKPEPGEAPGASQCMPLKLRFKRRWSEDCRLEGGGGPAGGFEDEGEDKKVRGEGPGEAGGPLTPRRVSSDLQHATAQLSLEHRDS
To be noted: protein: recombinant; tags: N-terminal GST; dsDNA, one strand shown. The procedure, abridged: as §1

Another assay has as its target T7, ETV3L (Homo sapiens, UniProt Q6ZN32 1-361).
T7 sequence: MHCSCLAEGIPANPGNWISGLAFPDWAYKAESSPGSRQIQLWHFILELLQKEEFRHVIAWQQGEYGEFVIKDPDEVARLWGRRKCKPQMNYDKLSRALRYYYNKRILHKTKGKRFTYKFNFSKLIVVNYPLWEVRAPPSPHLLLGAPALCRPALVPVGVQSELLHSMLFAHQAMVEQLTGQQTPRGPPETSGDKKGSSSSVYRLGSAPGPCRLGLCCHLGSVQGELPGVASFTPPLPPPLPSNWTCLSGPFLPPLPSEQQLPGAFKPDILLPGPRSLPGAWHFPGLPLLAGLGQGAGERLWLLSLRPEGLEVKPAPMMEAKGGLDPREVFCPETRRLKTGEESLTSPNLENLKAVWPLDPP
To be noted: protein: recombinant; tags: N-terminal GST; dsDNA, one strand shown. The procedure, abridged: as §1

The next assay deals with T8, ETS2 (Homo sapiens, UniProt P15036 1-469).
T8 sequence: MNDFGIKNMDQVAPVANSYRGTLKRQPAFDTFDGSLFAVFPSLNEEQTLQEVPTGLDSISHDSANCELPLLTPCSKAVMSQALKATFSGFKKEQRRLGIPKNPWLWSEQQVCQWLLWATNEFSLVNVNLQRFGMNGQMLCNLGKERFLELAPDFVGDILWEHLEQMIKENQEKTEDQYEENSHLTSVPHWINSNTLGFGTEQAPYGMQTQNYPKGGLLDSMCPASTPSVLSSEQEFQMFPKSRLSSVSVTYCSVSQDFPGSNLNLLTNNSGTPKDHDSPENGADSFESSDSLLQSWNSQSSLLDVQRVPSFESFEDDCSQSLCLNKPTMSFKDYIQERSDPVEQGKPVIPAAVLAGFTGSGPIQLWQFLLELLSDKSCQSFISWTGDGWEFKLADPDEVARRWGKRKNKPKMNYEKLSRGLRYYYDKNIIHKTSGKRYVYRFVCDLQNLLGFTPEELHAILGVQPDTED
The note with it: protein: recombinant; tags: N-terminal GST; dsDNA, one strand shown. A digest of the protocol: as §1

A further assay addresses T9, SPDEF (Homo sapiens, UniProt O95238 1-335).
T9 sequence: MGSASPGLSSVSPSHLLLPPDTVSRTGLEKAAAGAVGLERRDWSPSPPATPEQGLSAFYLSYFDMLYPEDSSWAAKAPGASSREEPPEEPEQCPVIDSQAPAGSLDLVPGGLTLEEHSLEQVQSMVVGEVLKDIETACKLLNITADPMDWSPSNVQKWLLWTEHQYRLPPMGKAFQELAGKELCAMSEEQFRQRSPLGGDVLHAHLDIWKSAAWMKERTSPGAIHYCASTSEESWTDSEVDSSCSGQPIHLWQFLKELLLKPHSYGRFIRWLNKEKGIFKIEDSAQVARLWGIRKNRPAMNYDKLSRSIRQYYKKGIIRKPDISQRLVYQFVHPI
The note with it: protein: recombinant; tags: N-terminal GST; dsDNA, one strand shown. The procedure, abridged: as §1

The target of another assay is T10, ETV7 (Homo sapiens, UniProt Q9Y603 1-341).
T10 sequence: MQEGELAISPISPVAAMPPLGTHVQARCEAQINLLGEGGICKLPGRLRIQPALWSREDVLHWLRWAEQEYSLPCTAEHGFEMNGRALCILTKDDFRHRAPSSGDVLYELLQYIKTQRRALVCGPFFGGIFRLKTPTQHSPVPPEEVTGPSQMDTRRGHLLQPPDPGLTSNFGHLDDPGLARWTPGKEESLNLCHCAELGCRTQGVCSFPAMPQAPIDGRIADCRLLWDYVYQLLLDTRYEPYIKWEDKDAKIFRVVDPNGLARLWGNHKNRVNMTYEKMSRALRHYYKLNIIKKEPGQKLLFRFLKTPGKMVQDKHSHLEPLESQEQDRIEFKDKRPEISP
To be noted: protein: recombinant; tags: N-terminal GST; dsDNA, one strand shown. The procedure, abridged: as §1

Another assay deals with T11, ELF5 (Homo sapiens, UniProt Q9UKW6-2 1-255).
T11 sequence: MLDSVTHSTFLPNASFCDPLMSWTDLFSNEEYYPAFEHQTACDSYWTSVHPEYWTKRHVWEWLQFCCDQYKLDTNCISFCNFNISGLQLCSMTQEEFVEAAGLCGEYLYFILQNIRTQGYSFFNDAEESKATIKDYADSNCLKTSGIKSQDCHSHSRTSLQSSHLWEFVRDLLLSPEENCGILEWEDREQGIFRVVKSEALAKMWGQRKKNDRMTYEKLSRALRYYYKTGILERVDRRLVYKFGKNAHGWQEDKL
The note with it: protein: recombinant; tags: N-terminal GST; dsDNA, one strand shown. The procedure, abridged: as §1

The target of another assay is T12, ETV3 (Homo sapiens, UniProt P41162-2 1-143).
T12 sequence: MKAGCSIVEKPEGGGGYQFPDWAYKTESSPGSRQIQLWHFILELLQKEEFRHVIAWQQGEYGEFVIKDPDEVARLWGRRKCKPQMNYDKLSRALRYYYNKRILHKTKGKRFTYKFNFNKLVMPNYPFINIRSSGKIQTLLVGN
The note with it: protein: recombinant; tags: N-terminal GST; dsDNA, one strand shown. A digest of the protocol:
as §1

Another assay has as its target ETV6 (Homo sapiens, UniProt P41212 1-452). The note with it: protein: recombinant; tags: N-terminal GST; dsDNA, one strand shown. A digest of the protocol:
as §1

CRX, sequence (O43186 whole entry): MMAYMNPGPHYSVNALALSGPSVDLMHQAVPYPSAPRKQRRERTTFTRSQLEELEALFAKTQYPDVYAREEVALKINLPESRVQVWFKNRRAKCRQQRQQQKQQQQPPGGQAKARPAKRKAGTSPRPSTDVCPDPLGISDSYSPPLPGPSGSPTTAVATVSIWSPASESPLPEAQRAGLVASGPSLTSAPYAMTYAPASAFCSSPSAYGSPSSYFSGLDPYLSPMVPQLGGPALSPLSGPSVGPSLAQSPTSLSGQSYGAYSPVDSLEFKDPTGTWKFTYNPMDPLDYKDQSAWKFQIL
ETV1, sequence (P50549 whole entry): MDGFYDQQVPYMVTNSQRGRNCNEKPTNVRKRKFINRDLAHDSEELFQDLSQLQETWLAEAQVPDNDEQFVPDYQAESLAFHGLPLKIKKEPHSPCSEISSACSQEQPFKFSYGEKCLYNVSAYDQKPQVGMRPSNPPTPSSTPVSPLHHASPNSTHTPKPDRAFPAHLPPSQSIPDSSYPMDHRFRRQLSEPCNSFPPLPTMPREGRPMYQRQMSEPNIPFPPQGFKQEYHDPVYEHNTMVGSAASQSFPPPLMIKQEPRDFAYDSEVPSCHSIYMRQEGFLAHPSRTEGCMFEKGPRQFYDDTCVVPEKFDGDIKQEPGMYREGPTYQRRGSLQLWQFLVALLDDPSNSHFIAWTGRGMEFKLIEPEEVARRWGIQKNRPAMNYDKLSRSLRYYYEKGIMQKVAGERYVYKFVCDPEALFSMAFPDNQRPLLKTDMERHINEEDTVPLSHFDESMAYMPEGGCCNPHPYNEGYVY
ETV6, sequence (P41212 whole entry): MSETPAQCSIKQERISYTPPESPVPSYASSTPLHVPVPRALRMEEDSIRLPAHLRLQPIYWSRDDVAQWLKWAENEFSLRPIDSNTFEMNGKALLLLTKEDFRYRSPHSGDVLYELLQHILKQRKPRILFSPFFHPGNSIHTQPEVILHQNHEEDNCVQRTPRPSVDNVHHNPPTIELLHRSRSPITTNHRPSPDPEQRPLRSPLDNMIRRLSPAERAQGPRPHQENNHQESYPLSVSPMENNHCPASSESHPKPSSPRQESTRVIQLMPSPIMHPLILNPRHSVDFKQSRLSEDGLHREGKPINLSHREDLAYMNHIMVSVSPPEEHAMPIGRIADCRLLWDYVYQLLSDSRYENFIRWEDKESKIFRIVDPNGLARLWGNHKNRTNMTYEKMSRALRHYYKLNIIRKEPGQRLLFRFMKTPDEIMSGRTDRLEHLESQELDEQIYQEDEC

As to TCTGAT, the binding signal with FEV was 1.18 fold enrichment (6-mer frequency, TF over GST control); with ETV5 it was 1.23 fold enrichment (6-mer frequency, TF over GST control); with HSF1, 1.28 fold enrichment (6-mer frequency, TF over GST control); in the assay with SPIC, 1.26 fold enrichment (6-mer frequency, TF over GST control); in the assay with ELF4, 1.24 fold enrichment (6-mer frequency, TF over GST control); with ELK4 it was 1.19 fold enrichment (6-mer frequency, TF over GST control). The binding signal with ETV2 was 1.11 fold enrichment (6-mer frequency, TF over GST control); with ELF3 it was 1.17 fold enrichment (6-mer frequency, TF over GST control); with CRX it was 1.55 fold enrichment (6-mer frequency, TF over GST control); in the assay with ETV1 it was 1.15 fold enrichment (6-mer frequency, TF over GST control); in the assay with ERF, 1.22 fold enrichment (6-mer frequency, TF over GST control); with ETV3L it was 1.29 fold enrichment (6-mer frequency, TF over GST control). Besides, the binding signal was 1.29 fold enrichment (6-mer frequency, TF over GST control) with ETS2; 1.22 fold enrichment (6-mer frequency, TF over GST control) in the assay with SPDEF; 1.23 fold enrichment (6-mer frequency, TF over GST control) in the assay with ETV7; 1.19 fold enrichment (6-mer frequency, TF over GST control) in the assay with ELF5; 1.21 fold enrichment (6-mer frequency, TF over GST control) with ETV3; 1.19 fold enrichment (6-mer frequency, TF over GST control) in the assay with ETV6.
